{"source": "PubChem BioAssay (NCATS)", "note": "Several values for one entry are separate records, joined by “and”; a condition that tells them apart may be missing. Equal values may be shown once. Inconclusive results are not listed. A call without a number means that no potency is given here. Some structures have more than one record in an assay (separate samples or runs), and their calls can disagree. Activity calls are given as the source filed them. The call rests on the fitted dose curve; in most records, active means well fitted inhibition curve with a large enough effect; inconclusive means small, poorly fitted or top-dose-only effect; inactive means flat fitted curve, though single readings scatter. Potency means the concentration at half of the fitted maximal effect."}
{"target": "Voltage-gated inwardly rectifying potassium channel KCNH2 (Homo sapiens) (UniProt Q12809)", "sequence (Q12809 whole entry, looked up)": "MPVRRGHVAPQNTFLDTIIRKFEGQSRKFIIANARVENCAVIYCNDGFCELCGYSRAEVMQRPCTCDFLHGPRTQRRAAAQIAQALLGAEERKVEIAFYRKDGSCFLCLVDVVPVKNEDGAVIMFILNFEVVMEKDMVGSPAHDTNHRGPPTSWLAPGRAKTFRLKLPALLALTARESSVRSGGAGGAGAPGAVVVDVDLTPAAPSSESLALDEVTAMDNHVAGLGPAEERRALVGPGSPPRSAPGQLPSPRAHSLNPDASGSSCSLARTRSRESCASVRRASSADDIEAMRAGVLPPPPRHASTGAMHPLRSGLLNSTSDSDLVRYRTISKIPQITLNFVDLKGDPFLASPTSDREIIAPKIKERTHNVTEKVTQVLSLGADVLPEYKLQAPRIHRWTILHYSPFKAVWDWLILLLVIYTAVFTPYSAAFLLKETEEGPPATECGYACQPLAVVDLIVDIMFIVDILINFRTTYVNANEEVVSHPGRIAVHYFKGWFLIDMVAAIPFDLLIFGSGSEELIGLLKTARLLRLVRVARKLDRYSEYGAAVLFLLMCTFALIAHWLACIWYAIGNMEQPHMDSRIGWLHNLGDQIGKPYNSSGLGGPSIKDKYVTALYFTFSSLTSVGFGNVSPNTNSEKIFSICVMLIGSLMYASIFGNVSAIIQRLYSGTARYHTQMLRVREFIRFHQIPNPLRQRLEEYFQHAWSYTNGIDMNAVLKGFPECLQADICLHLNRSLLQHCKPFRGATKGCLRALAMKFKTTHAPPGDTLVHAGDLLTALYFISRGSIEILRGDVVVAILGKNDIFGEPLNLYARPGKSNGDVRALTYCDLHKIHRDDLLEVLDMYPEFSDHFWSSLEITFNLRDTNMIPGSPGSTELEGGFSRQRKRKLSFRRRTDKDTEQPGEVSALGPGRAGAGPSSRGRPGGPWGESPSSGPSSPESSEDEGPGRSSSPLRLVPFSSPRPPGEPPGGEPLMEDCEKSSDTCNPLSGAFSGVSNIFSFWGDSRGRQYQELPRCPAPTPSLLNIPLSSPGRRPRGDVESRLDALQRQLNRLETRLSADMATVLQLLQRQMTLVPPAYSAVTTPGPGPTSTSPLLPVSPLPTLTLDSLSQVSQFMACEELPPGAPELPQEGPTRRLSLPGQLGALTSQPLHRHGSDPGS", "experiment": "qHTS Assay for Small Molecule Inhibitors of the Human hERG Channel Activity (AID 588834);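 further: lower thallium flux fluorescence means stronger hERG block; nearly all actives have a fitted effect of over 50% in size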", "conditions": "U2OS BacMam hERG, FluxOR thallium flux fluorescence; series mostly up to 46.1 µM", "excerpt": "NIH Chemical Genomics Center [NCGC]\nNational Institutes of Environmental Health Sciences [NIEHS]\nNational Toxicology Program [NTP]\nWe have developed a 1536-well cell-based assay for quantitative high throughput screening (qHTS) to determine in vitro hERG channel blockage as a measure of cardio toxicity with small molecules. This particular assay uses the U2OS cell line which is derived from human osteosarcoma.\nNCGC Assay Protocol Summary:\nHERG assay (FluxORTM thallium flux assay) was initially developed by Invitrogen/Molecular Probes, and then miniaturized into 1536-well plate in a homogeneous format by NCGC. This assay measures the activity of potassium channel using thallium dye (FluxOR) flux as surrogate measurement for potassium into the cells with a FDSS-7000 kinetic plate reader (Hamamatsu Corp., Hamamatsu City, Japan). The hERG ion channel is transduced into mammalian cells (U2OS) using a baculovirus (Bacmam) construct harboring the hERG K+ ion channel. So far we screened LOPAC1280 library (Sigma), the NTP collection of 1408 compounds, and the NCGC Pharmaceutical Collection (NPC), in which many well defined HERG blockers are present. The rank order potencies of many of these compounds are similar to that of other HERG assays (membrane potential, Rb+ flux, patch clamp, etc). This quick and homogeneous assay is also found to be sensitive, specific, and robust.\nUsing the FluxORTM thallium flux assay, the activity of potassium channel using thallium dye (FluxOR) flux as surrogate measurement for potassium into the cells was measured in the U2OS cell line transduced with hERG K+ ion channel using a baculovirus (Bacmam) using Opti-MEM medium (Invitrogen) containing 2% fetal calf serum (FCS, HyCone) following loading buffer addition, compound treatment for around 10 minutes and finally adding stimulation buffer. The assay was performed in black clear Kalypsys 1536-well plates. In the screen, Astemizole was used as positive controls. Library compounds were measured for their ability to cause hERG channel blockage in the cell line, as reflected by a decrease in fluorescence intensity, in a concentration-dependent manner. […] AC50 values were determined from concentration-response data modeled with the standard Hill equation.\nqHTS protocol for hERG-U2OS cellular assay\n[Step] [Parameter] [Value] [Description]\n1. Day 1: Replace medium in 70-80% confluent T225 flask with 2.5 mL of hERG-BacMam virus plus 12.5 mL of phosphate buffered saline (PBS) (corresponding roughly to a multiplicity of infection ratio of 100 virus particles/cell)\n2. Incubation: 4 hrs @ room Temperature in Dark\n3. Reagent; Remove virus; wash once with 25 ml DPBS\n4. Reagent; 35 ml culture medium\n5. Incubation; 37 °C overnight\n6. Day2: Reagent; 3 uL; 2000 U2OS cells/well\n7. Time; 4 hr; 37 °C incubation\n8. Loading buffer; 1 uL; 0.7X;\n9. Incubation: 1hr @ RT in Dark.\n12. Time; 10min; 37 °C incubation\n13. Read fluorescence Intensity on FDSS for 10 Sec with 1 sec interval\n14. Reagent; 1 uL; stimulation buffer\n15. Read fluorescence Intensity on FDSS for 2 min with 1 sec interval\n16. Detection; Fluorescence Intensity; FDSS"}
{"smiles": "CC(C)(Oc1ccc(CCNC(=O)c2ccc(Cl)cc2)cc1)C(=O)O", "Potency": "inactive"}
{"smiles": "c1ccc2c(c1)CCCC2C1=NCCN1", "note": "(stereo not given)", "Potency": "inactive"}
{"smiles": "CC(C)NNC(=O)c1ccncc1", "Potency": "inactive"}
{"smiles": "CCc1cccc(N(C)C(N)=Nc2cccc3ccccc23)c1", "Potency": "8.91 µM (active)"}
{"smiles": "CCn1ccnc1CC1COc2ccccc2O1", "note": "(stereo not given)", "Potency": "inactive"}
{"smiles": "FC(F)(F)c1ccccc1-n1ccnc1", "Potency": "inactive"}
{"smiles": "Nc1ncn([C@@H]2O[C@H](CO)[C@@H](O)[C@H]2O)c(=O)n1", "Potency": "inactive"}
{"smiles": "CCCCOCCOCCOCc1cc2c(cc1CCC)OCO2", "Potency": "inactive"}
{"smiles": "CCCC(C(=O)OCCN(CC)CC)(c1ccccc1)c1ccccc1", "Potency": "11.2 µM (active) and 10 µM (active)"}
{"smiles": "CCN(Cc1ccncc1)C(=O)C(CO)c1ccccc1", "note": "(stereo not given)", "Potency": "inactive"}
{"smiles": "NC(Cc1ccc(Cl)cc1)C(=O)O", "note": "(stereo not given)", "Potency": "inactive"}
{"smiles": "COC(=O)[C@H]1[C@H]2C[C@@H]3c4[nH]c5cc(OC)ccc5c4CCN3C[C@H]2C[C@@H](OC(=O)c2cc(OC)c(OC)c(OC)c2)[C@@H]1OC", "Potency": "2.82 µM (active) and 5.01 µM (active) and 794 nM (active)"}
{"smiles": "CC1=NS(=O)(=O)c2cc(Cl)ccc2N1", "Potency": "inactive"}
{"smiles": "NCCCNCCSP(=O)(O)O", "Potency": "inactive"}
{"smiles": "C=CCc1ccccc1OCC(O)CNC(C)C", "note": "(stereo not given)", "Potency": "inactive and 11.2 µM (active)"}
{"smiles": "CCc1c(C)[nH]c2c1C(=O)C(CN1CCOCC1)CC2", "note": "(stereo not given)", "Potency": "inactive"}
{"smiles": "CCCOc1ccccc1-c1nc2n[nH]nc2c(=O)[nH]1", "Potency": "inactive"}
{"smiles": "C[C@H](CS)C(=O)N1CCC[C@H]1C(=O)O", "Potency": "inactive"}
{"smiles": "CCCCNc1c(C(=O)OCC)c(C)nc2c1cnn2CC", "Potency": "inactive"}
{"smiles": "CC[N+](C)(C)c1cccc(O)c1", "Potency": "inactive"}
{"smiles": "CCCCNC(=O)NS(=O)(=O)c1ccc(C)cc1", "Potency": "inactive"}
{"smiles": "CCN1CCc2nc(N)oc2CC1", "Potency": "inactive"}
{"smiles": "O=C(O)CCCCCCCC(=O)O", "Potency": "inactive"}
{"smiles": "CCCNC(C)C(=O)Nc1ccccc1C", "note": "(stereo not given)", "Potency": "inactive"}
{"smiles": "O=C(O)CP(=O)(O)O", "Potency": "inactive"}
{"smiles": "CN(C)C(=O)Oc1ccc[n+](C)c1", "Potency": "inactive"}
{"smiles": "CN1CCN(C2=Nc3ccccc3Oc3ccc(Cl)cc32)CC1", "Potency": "11.2 µM (active) and 10 µM (active)"}
{"smiles": "CC(C)(C)NCC(O)c1cc(O)cc(O)c1", "note": "(stereo not given)", "Potency": "inactive"}
{"smiles": "CC(=O)OC(C)C[N+](C)(C)C", "note": "(stereo not given)", "Potency": "inactive"}
{"smiles": "Cc1ccc(S(=O)(=O)NC(=O)NN2CCCCCC2)cc1", "Potency": "inactive"}
{"smiles": "Cc1nc2ccccn2c(=O)c1CCN1CCC(C(=O)c2ccc(F)cc2)CC1", "Potency": "1.12 µM (active) and 4.47 µM (active)"}
{"smiles": "Cc1ccc(Cl)c(Nc2ccccc2C(=O)O)c1Cl", "Potency": "inactive"}
{"smiles": "CC(C)NCC(O)c1cc(O)cc(O)c1", "note": "(stereo not given)", "Potency": "inactive"}
{"smiles": "O=C(CCNNC(=O)c1ccncc1)NCc1ccccc1", "Potency": "inactive"}
{"smiles": "CO[C@@]1(NC(=O)CSCC#N)C(=O)N2C(C(=O)O)=C(CSc3nnnn3C)CS[C@@H]21", "Potency": "inactive"}
{"smiles": "COc1cc(C(=O)OCCCN2CCCN(CCCOC(=O)c3cc(OC)c(OC)c(OC)c3)CC2)cc(OC)c1OC", "Potency": "10 µM (active) and inactive"}
{"smiles": "CN=C(NC#N)NCCSCc1nc[nH]c1C", "Potency": "inactive"}
{"smiles": "C[C@]12C=CC(=O)C=C1CC[C@H]1[C@@H]3C[C@@H](O)[C@](O)(C(=O)CO)[C@@]3(C)C[C@H](O)[C@@]12F", "Potency": "inactive"}
